The panel holds about 83,000 compounds, 20% with a hit somewhere; the sample as a whole holds those more often.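 Assay: single dose, 48 h. Readout: percent growth (0 = no net growth; negative = cell death). Active: <10.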 Activity calls are given as the source filed them.

The assay relates to NCI-H23 lung. Briefly: NCI-60 one-dose screen, 48 h (100 = growth as untreated, 0 = no growth, -100 = all killed). As to conditions: 10 µM unless noted. The protocol:
Growth inhibition of the NCI-H23 human Non-Small Cell Lung tumor cell line is measured as a screen for anti-cancer activity. Cells are grown in 96 well plates and exposed to the test compound for 48 hours. Compounds are tested at a single concentration, which is 10^-5 M for most compounds. The reported endpoint is percent growth (GI% or GIPRCNT), where numbers from 0 - 100% represent growth inhibition, and numbers from -100% - 0 represent cell death. For example, a value of 40 represents 60% growth inhibition. A value of 0 means no net growth occurred over the course of the experiment. A value of -40 indicates 40% of cells at the beginning of the experiment died by the end of the experiment. A value of -100 means all cells are dead at the end of the experiment.
NCI-60 Human Tumor Cell Lines Screen was performed using the standard one-dose NCI protocol, which is described in more detail at https://dtp.cancer.gov/discovery_development/nci-60/default.htm.
Compounds with GIPRCNT values below 10 were considered active. Activity score was based on GIPRCNT using the following formula: […]
Score is 0 for GIPRCNT values of 100 or above, 50 for GIPRCNT values of 0, and 100 for GIPRCNT values of -100.
With `[2H]c1nc(Nc2ncc(F)c(-c3cc(F)c4nc(C)n(C(C)C)c4c3)n2)c([2H])c([2H])c1CN1CCN(CC)CC1`, the growth was 48.7% (inactive).
In the case of `Cc1[nH]c2ccc(F)cc2c1CCNC(=O)C1CCN(C(=O)c2ccc(-c3ccccc3)cc2)CC1` it was 45.5% (inactive); in that of `CN(C)CCCOc1c(Br)cc(/C=C/C(=O)N(C)CCc2cc(Br)c(OCCCN(C)C)c(Br)c2)cc1Br`, 81.5% (inactive).
With `CCc1ccc(C2=C/C(=C/c3ccc(Cl)cc3)C(=O)N2CCc2ccc(S(N)(=O)=O)cc2)cc1`, the growth was 34.4% (inactive).
On to `O=C(Cn1c2ccccc2c2ccncc21)N/N=C\c1ccc2ccccc2c1`, for which the growth is 55% (inactive).
As for `C/C(=N/NC(=O)Cn1c2ccccc2c2ccncc21)c1cccs1`, the growth was 98.1% (inactive).
With `O=S(c1ccccc1)c1ccc2nnnn2n1` (stereo not given), the growth was 100% (inactive).
Turning to `CS(=O)(=O)OCC(COS(C)(=O)=O)C(c1ccccc1)c1ccccc1`, the growth was 96.9% (inactive).
In the case of `C=C1C(=O)O[C@H]2[C@H]1CC/C(COC(=O)c1cccc3ccccc13)=C\CC[C@@]1(C)O[C@@H]21` it was 0.789% (active); in that of `O=C(Cn1c2ccccc2c2ccncc21)N/N=C/c1cc(O)c(O)c(O)c1`, 103% (inactive); in that of `Cc1ccc2c(c1)Nc1ccc(C)cc1C2(C)C`, 94.9% (inactive).
For the compound `Cc1ccc(NC(=O)CN2CCOCC2)cc1Cl`, the growth is 101% (inactive).
As to `O=C(N/N=C/c1ccccc1O)c1ccccc1O`, the growth is 37.5% (inactive).
In the case of `COc1cc2nc(C(=O)N3CCCCC3)cc(Nc3ccccc3)c2cc1OC`, the growth is 96.7% (inactive).
In the case of `CCC1S/C(=N\N=C(/C)c2cccs2)N(c2ccccc2)C1=O` (stereo not given) it was 101% (inactive).
In the case of `CC12CCC3C(CCC4CC(O)CCC43C)C1C/C(=C/O)C(=O)O2` (stereo not given), the growth was 98.7% (inactive).
`CC(=O)Cc1cccnc1`: the growth was 96.5% (inactive).
As for `CC(C)(C)C(=O)/C=c1/[nH]c(=O)/c(=C/c2ccccc2O)s1`, the growth was 73.1% (inactive).
In the case of `O=C(Nc1ccc(-n2cc(-c3ccncc3)c(-c3ccc(O)c(Cl)c3)n2)cc1)c1cc(C(F)(F)F)cc(C(F)(F)F)c1` it was 82% (inactive); in that of `CNCCCOc1c(Br)cc(CCNC(=O)/C(Cc2ccc(OC)c(Br)c2)=N/O)cc1Br`, 62.7% (inactive); in that of `Cc1ncc(CO)c(C(=O)O)c1O`, 98.6% (inactive).
With `O=C(Nc1ccc(-n2cc(-c3ccncc3)c(-c3ccc(O)c(Cl)c3)n2)cc1)Nc1cccc(Cl)c1Cl`, the growth was 66% (inactive).
In the case of `COC(=O)c1oc2c(C(=O)/C=C/c3ccc(OC)cc3)c(OCCN3CCOCC3)ccc2c1C`, the growth was 18.7% (inactive).
Take `COc1ccccc1N1CCN(CCCOc2ccc(OCCCN3CCN(c4ccccc4OC)CC3)c(C(=O)c3cc(OC)c(OC)c(OC)c3)c2)CC1`: the growth is 95.4% (inactive).
Under `CC1(C)CC(=O)C2=C(C1)OC1=C(C(=O)CC(C)(C)C1)C2c1ccc(OCc2cn(-c3ccc(F)cc3F)nn2)cc1` stands 102% (inactive); under `C[C@]12O[C@H]1[C@H](O)c1c(cc(O)c3c1C(=O)c1cccc(O)c1-3)C2=O`, 99% (inactive).
Regarding `OC[C@@H](O)C(O[C@@H]1O[C@H](CO)[C@H](O)[C@H](O)[C@H]1O)[C@H](O)[C@@H](O)CO` (stereo not given in full), the growth was 98.3% (inactive).
As to `O=C(CSc1nnc(-c2ccccc2)o1)Nc1ccc(C(=O)/C=C/c2ccccc2)cc1`, the growth is 77.6% (inactive).
For the compound `COc1cc(Nc2ncccc2C(=O)Nc2nc3ccc(F)cc3s2)cc(OC)c1OC`, the growth is 55.8% (inactive).
With `O=S(=O)(Nc1cccc2cc(OS(=O)(=O)c3ccccc3)ccc12)c1ccccc1`, the growth was 73.8% (inactive).
Take `CC1=C2C(=C[C@@](C)(CO)[C@@H]2OC(=O)N(C)CCN(C)C(=O)OC(C)(C)C)C(=O)[C@](C)(O)C12CC2`: the growth is 11.8% (inactive).
Under `NC(CCCC(N)C(=O)c1ccccc1)C(=O)O` (stereo not given) stands 98.4% (inactive); under `Cc1ccc(-c2nc3c(N=Nc4ccc(S(N)(=O)=O)cc4)c(N)nn3c(N)c2C#N)cc1`, 43.9% (inactive).
Under `CCc1c(C)c2cc3nc(NCc4ccccc4)oc3c(C)c2oc1=O` stands 69.7% (inactive).
On to `CC(=O)Nc1ccc([I+]c2ccc([N+](=O)[O-])cc2)cc1`, for which the growth is 84.6% (inactive).
With `COc1ccc(-c2c(C#N)cnc(N)c2-c2nc3cc(C)c(C)cc3[nH]2)cc1`, the growth is 44.9% (inactive).
Regarding `Clc1ccc(CN2COc3c(ccc4cccnc34)C2)cc1Cl`, the growth was 13.5% (inactive).
Under `COc1ccc(-c2nnc(SCC(=O)Nc3ccc(C(=O)/C=C/c4ccc(Cl)cc4)cc3)o2)cc1OC` stands 79% (inactive).
Turning to `CC(C)(C)OC(=O)NCc1cccc(N=C=S)c1`, the growth is 55.3% (inactive).
`CN(C)c1ccc(/C=c2\s/c(=C\C(=O)C(C)(C)C)[nH]c2=O)cc1`: the growth was 98% (inactive).

The record behind these values is PubChem BioAssay (NCI).
